Out of some 5,500 compounds screened, about 2,000 (36%) were called active. Roughly 18% stayed inconclusive and do not appear here. Rule as the data show it: active = normalized growth mostly below about 0.91 (no sharp cut-off); inconclusive = no clear call, values can overlap the other calls; inactive = mostly above about 0.92. The list shows a part of the results.
Test: chemical genetic growth profiling, strain panel (AID 1159580);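 also: tested at 20 µM; growth read once vehicle control cultures reached saturation at 30 °C; 1 = growth at the plate median or of vehicle wells; lower values mean less growth of the strain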
Details: growth OD

Measured: normalized growth

COc1cc(-c2coc3cc(OCc4ccccc4)c(OC)c(O)c3c2=O)cc(OCc2ccccc2)c1OC
inactive: S. cerevisiae deletion strains, locus YAL013W, strain DEP1, active compounds read low 1.04 | S. cerevisiae deletion strains, locus YBR021W, strain FUR4, active compounds read low 1.01 | S. cerevisiae deletion strains, locus YBR229C, strain ROT2, active compounds read low 0.995 | S. cerevisiae deletion strains, locus YCL029C, strain bik1, active compounds read low 0.981 | S. cerevisiae deletion strains, locus YDL035C, strain GPR1, active compounds read low 1.03 | S. cerevisiae deletion strains, locus YDL074C, strain BRE1, active compounds read low 1.02 | S. cerevisiae deletion strains, locus YDL101C, strain DUN1, active compounds read low 0.99 | S. cerevisiae deletion strains, locus YDL185W, strain tfp1, active compounds read low 0.989 | S. cerevisiae deletion strains, locus YDL192W, strain arf1, active compounds read low 0.981 | S. cerevisiae deletion strains, locus YDR101C, strain arx1, active compounds read low 0.991 | S. cerevisiae deletion strains, locus YDR150W, strain NUM1, active compounds read low 1.01 | S. cerevisiae deletion strains, locus YDR162C, strain NBP2, active compounds read low 1.02 | S. cerevisiae deletion strains, locus YDR318W, strain mcm21, active compounds read low 0.992 | S. cerevisiae deletion strains, locus YDR388W, active compounds read low 0.981 | S. cerevisiae deletion strains, locus YDR502C, strain sam2, active compounds read low 0.991 | S. cerevisiae deletion strains, locus YEL061C, strain CIN8, active compounds read low 1.01 | S. cerevisiae deletion strains, locus YER110C, active compounds read low 0.974 | S. cerevisiae deletion strains, locus YER155C, strain BEM2, active compounds read low 0.999 | S. cerevisiae deletion strains, locus YER167W, strain BCK2, active compounds read low 1 | S. cerevisiae deletion strains, locus YGL078C, strain dbp3, active compounds read low 0.988 | S. cerevisiae deletion strains, locus YGL086W, strain mad1, active compounds read low 0.975 | S. cerevisiae deletion strains, locus YGL248W, strain PDE1, active compounds read low 0.973 | S. cerevisiae deletion strains, locus YGR078C, strain PAC10, active compounds read low 1 | S. cerevisiae deletion strains, locus YGR135W, strain pre9, active compounds read low 0.986 | S. cerevisiae deletion strains, locus YGR229C, strain SMI1, active compounds read low 1.04 | S. cerevisiae deletion strains, locus YGR252W, strain gcn5, active compounds read low 1.07 | S. cerevisiae deletion strains, locus YHR030C, strain SLT2, active compounds read low 0.989 | S. cerevisiae deletion strains, locus YHR079C, strain IRE1 (second series), active compounds read low 0.98 | S. cerevisiae deletion strains, locus YHR094C, strain hxt1, active compounds read low 0.978 | S. cerevisiae deletion strains, locus YHR129C, strain ARP1, active compounds read low 0.986 | S. cerevisiae deletion strains, locus YHR200W, strain rpn10, active compounds read low 0.988 | S. cerevisiae deletion strains, locus YIL066C, strain RNR3, active compounds read low 0.982 | S. cerevisiae deletion strains, locus YIL073C, strain SPO22, active compounds read low 0.969 | S. cerevisiae deletion strains, locus YIL125W, strain kgd1, active compounds read low 0.984 | S. cerevisiae deletion strains, locus YIR030C, strain dcg1, active compounds read low 0.988 | S. cerevisiae deletion strains, locus YJL095W, strain BCK1, active compounds read low 0.972 | S. cerevisiae deletion strains, locus YJL134W, strain LCB3, active compounds read low 0.993 | S. cerevisiae deletion strains, locus YJL168C, strain set2, active compounds read low 0.977 | S. cerevisiae deletion strains, locus YJL187C, strain SWE1 (second series), active compounds read low 0.968 | S. cerevisiae deletion strains, locus YJR043C, strain POL32, active compounds read low 1.04 | S. cerevisiae deletion strains, locus YJR075W, strain HOC1, active compounds read low 1.01 | S. cerevisiae deletion strains, locus YKL009W, strain mrt4, active compounds read low 0.968 | S. cerevisiae deletion strains, locus YKL068W, active compounds read low 0.992 | S. cerevisiae deletion strains, locus YKL085W, strain MDH1 (second series), active compounds read low 1.03 | S. cerevisiae deletion strains, locus YKL085W, strain MDH1, active compounds read low 1.03 | S. cerevisiae deletion strains, locus YKL190W, strain CNB1, active compounds read low 1.01 | S. cerevisiae deletion strains, locus YKR001C, strain vps1, active compounds read low 0.964 | S. cerevisiae deletion strains, locus YLR039C, strain RIC1, active compounds read low 1.05 | S. cerevisiae deletion strains, locus YLR058C, strain SHM2, active compounds read low 0.989 | S. cerevisiae deletion strains, locus YLR102C, strain apc9, active compounds read low 0.98 | S. cerevisiae deletion strains, locus YLR262C, strain YPT6, active compounds read low 1.08 | S. cerevisiae deletion strains, locus YLR268W, strain sec22, active compounds read low 0.967 | S. cerevisiae deletion strains, locus YLR330W, strain CHS5, active compounds read low 0.994 | S. cerevisiae deletion strains, locus YLR342W, strain FKS1 (second series), active compounds read low 1.02 | S. cerevisiae deletion strains, locus YLR371W, strain rom2, active compounds read low 0.97 | S. cerevisiae deletion strains, locus YLR418C, strain cdc73, active compounds read low 0.983 | S. cerevisiae deletion strains, locus YML016C, strain PPZ1, active compounds read low 0.991 | S. cerevisiae deletion strains, locus YML032C, strain rad52, active compounds read low 1 | S. cerevisiae deletion strains, locus YML124C, strain tub3, active compounds read low 0.983 | S. cerevisiae deletion strains, locus YMR078C, strain ctf18, active compounds read low 0.975 | S. cerevisiae deletion strains, locus YMR223W, strain ubp8, active compounds read low 0.99 | S. cerevisiae deletion strains, locus YMR307W, strain GAS1, active compounds read low 1.12 | S. cerevisiae deletion strains, locus YNL067W, strain RPL9B, active compounds read low 0.984 | S. cerevisiae deletion strains, locus YNL233W, strain BNI4, active compounds read low 0.977 | S. cerevisiae deletion strains, locus YNL250W, strain rad50, active compounds read low 0.971 | S. cerevisiae deletion strains, locus YNL271C, strain bni1, active compounds read low 0.981 | S. cerevisiae deletion strains, locus YNL298W, strain CLA4, active compounds read low 0.982 | S. cerevisiae deletion strains, locus YNL307C, strain MCK1, active compounds read low 0.969 | S. cerevisiae deletion strains, locus YNL322C, strain KRE1, active compounds read low 0.999 | S. cerevisiae deletion strains, locus YNR052C, strain pop2, active compounds read low 0.991 | S. cerevisiae deletion strains, locus YOL006C, strain TOP1, active compounds read low 0.936 | S. cerevisiae deletion strains, locus YOL012C, strain htz1 0.883 | S. cerevisiae deletion strains, locus YOL147C, strain pex11, active compounds read low 0.989 | S. cerevisiae deletion strains, locus YOR061W, strain CKA2, active compounds read low 0.989 | S. cerevisiae deletion strains, locus YOR069W, strain VPS5, active compounds read low 0.99 | S. cerevisiae deletion strains, locus YOR136W, strain idh2, active compounds read low 0.98 | S. cerevisiae deletion strains, locus YOR144C, strain elg1, active compounds read low 1 | S. cerevisiae deletion strains, locus YOR184W, strain ser1, active compounds read low 0.979 | S. cerevisiae deletion strains, locus YOR316C, strain cot1, active compounds read low 0.981 | S. cerevisiae deletion strains, locus YPL055C, strain LGE1, active compounds read low 0.987 | S. cerevisiae deletion strains, locus YPR119W, strain clb2, active compounds read low 0.981 | S. cerevisiae deletion strains, locus YPR141C, strain kar3, active compounds read low 0.963 | S. cerevisiae deletion strains, locus YPR163C, strain tif3, active compounds read low 0.989 | S. cerevisiae deletion strains, locus YPR167C, strain met16, active compounds read low 0.988 | S. cerevisiae deletion strains, strain wtn01, active compounds read low 0.981 | S. cerevisiae strains, strain wild type, active compounds read low 1

Source: PubChem BioAssay AID1159580 (chemical genetic matrix, 2015)
